This is a sample that favours compounds with a hit; in the whole collection about 4.6% have one here.
TIM10 inh – growth inhibitors of isogenic TIM10 control yeast, primary screen, counter-screen for tim10-1 yeast inhibitor project, luminescence, uHTS. S. cerevisiae TIM10 strain growth, BacTiter-Glo luminescence, 24 h. inhibition, % at 10 µM. AID 463195, 2010. 1.4% of 330,000 active;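 active = inhibition of 40% or more at the single tested concentration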;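 note: wild-type TIM10 isogenic control strain grown at permissive 25 °C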
PfHsp90 set2 – growth inhibition of PfHsp90-expressing yeast, primary screen, antimalarial PfHsp90 inhibitor project, S. cerevisiae, BacTiter-Glo luminescence, single point, set 2. inhibition, % at 9.4 µM. 0.32% of 310,000 active. BacTiter-Glo ATP, 48 h; yeast lacking PDR1 and PDR3 efflux regulators;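 active = every replicate shows inhibition above about 80%, whatever the replicate mean, limit read from the data; inconclusive = mean inhibition reaches the set limit but some replicate falls short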;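 note: 0% = DMSO neutral controls and 100% = 20 µM radicicol positive controls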
tim23-1 inh – growth inhibitors of tim23-1 mutant yeast, primary screen, luminescence, uHTS. AID 463212, 2010. S. cerevisiae tim23-1 growth, BacTiter-Glo luminescence, 24 h. inhibition, % at 20 µM. 1.3% of 330,000 active;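 active = growth inhibition of the mutant yeast at or above 50%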;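 note: temperature-sensitive mutant grown at 25 °C; plate controls were DMSO-treated mutant yeast for no effect and medium wells lacking yeast for full effect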
V-ATPase pH – regulators of yeast V-ATPase proton pumping, primary screen, pHLuorin cytosolic pH fluorescence; S. cerevisiae; response, % at 10 µM; 0.37% of 350,000 active; in the data active = response mostly above about 7.3%, no sharp cut-off; inactive = mostly below about 5.4%; note: actives read high
SKKanGAS inh – S. pyogenes SKKanGAS growth inhibitors in kanamycin, primary screen, streptokinase expression inhibitor project, SKKanGAS strain, BacTiter-Glo luminescence. 6 h. inhibition, % at 7.5 µM. 1.3% of 300,000 active. AID 1662, 2009;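 active = mean replicate score, as percent of positive control median, at least 50; inconclusive = mean below 50 but one replicate at or above 50; inactive = mean and every replicate below 50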;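 note: strain carries kanamycin resistance gene driven by streptokinase promoter and grows in 40 µg/ml kanamycin; loss of luminescence reflects streptokinase promoter inhibition or plain growth inhibition; 0% = median of DMSO wells and 100% = positive control at its reference dose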
tim10-1 inh – growth inhibitors of tim10-1 mutant yeast, primary screen, luminescence, uHTS; inhibition, % at 20 µM; 2.2% of 330,000 active; S. cerevisiae tim10-1 ts strain growth, BacTiter-Glo, 24 h;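 active = inhibition of at least 40%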;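 note: mutant grown at 25 °C; 0% = DMSO wells with yeast and 100% = wells holding no yeast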
TIM10 conf – growth inhibitors of wild-type TIM10 yeast, confirmation, counter-screen for tim10-1 synthetic lethality project, single concentration, luminescence, S. cerevisiae; inhibition, % at 10 µM; 63% of 4,600 active; shares compounds with TIM10 inh; S. cerevisiae tim10 strain growth, BacTiter-Glo luminescence, 24 h; AID 463215, 2010;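 active = inhibition of yeast growth at or above a set limit in either of two replicates at 10 µM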;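 note: this counterscreen used the strain with wild-type TIM10; 0% = yeast with DMSO and 100% = medium wells lacking yeast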
tim23-1 confirm – tim23-1 mutant yeast growth inhibitors, confirmation, luminescence, single concentration; inhibition, % at 20 µM; S. cerevisiae tim23-1 growth, BacTiter-Glo luminescence, 24 h; shares compounds with tim23-1 inh; AID 463218, 2010; 83% of 4,400 active;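 active = inhibition above about 39% in either of two replicate wells at 20 µM, limit read from the data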;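 note: temperature-sensitive tim23-1 mutant grown at 25 °C; 0% = DMSO wells with yeast and 100% = medium wells without yeast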
Starred values were filed as active, the others as inactive; ? = inconclusive; · = not tested or not shown.

SMILES | TIM10 inh | PfHsp90 set2 | tim23-1 inh | V-ATPase pH | SKKanGAS inh | tim10-1 inh | TIM10 conf | tim23-1 confirm
C=CCOc1cccc(C(=O)/C=C2/C(=O)Nc3ccccc32)c1 | 85* | -48 | 76* | -1 | 4 | 21 | 80* | -6
CCCCn1c(N)c(N(CC(C)C)C(=O)C2CCCO2)c(=O)[nH]c1=O (stereo not drawn) | 5 | · | 7 | -1 | -7 | 13 | · | ·
Cc1ccc2nc(-c3ccc(NS(=O)(=O)c4ccccc4)cc3)sc2c1 | 12 | 10 | 7 | 0 | 8 | -3 | · | ·
CCOC(=O)c1cnc2c(C)c(Cl)ccc2c1NCCCN1CCOCC1 | 65* | -13 | 51* | -1 | -3 | 33 | 60* | 41*
Cc1ccc(-c2cc(O)cc3sc(=O)oc23)cc1C | 53* | -50 | 71* | -5 | 1 | 23 | 68* | 7
N#C/C(=C/c1cccc(O)c1)C(=O)NCc1ccc(Cl)cc1 | 71* | -22 | 77* | -1 | 4 | 37 | 77* | 75*
O=C(Nc1ccc2nc3n(c(=O)c2c1)CCCCC3)c1ccccn1 | 46* | 4 | 55* | -1 | -8 | 35 | 36* | 68*
Cc1ccc(NC(=S)NC(CO)C(O)c2ccc([N+](=O)[O-])cc2)cc1 (stereo not drawn) | -7 | -11 | 10 | 1 | -5 | -14 | · | ·
O=C(COC(=O)C1=COCCO1)NCc1ccc(Cl)cc1 | 1 | 13 | 14 | 0 | 9 | 6 | · | ·
FC(F)(F)c1cccc(NC(=S)NNC(=S)Nc2ccc(Cl)cc2)c1 | 59* | · | 65* | · | 115* | -24 | 73* | 10
CN(C)c1nc(-c2ccccc2)nc(-c2ccc(Cl)cc2)c1C#N | 2 | -3 | 3 | -3 | 3 | -3 | · | ·
COc1ccc(OC)c(N/C=C/C(=O)c2ccccc2)c1 | 44* | -19 | 62* | 2 | -4 | -2 | 26 | 83*
O=C(Nc1ccccc1NC(=O)c1ccccc1F)c1ccccc1F | 11 | 13 | 17 | -1 | 0 | 8 | · | ·
Cc1ccc2nc(-c3ccc4c(c3)OCCO4)cn2c1 | 74* | -6 | 51* | 2 | -9 | 34 | 76* | 52*
Cc1ccc(-c2nc3ccccc3[nH]2)s1 | 40* | 26 | 51* | -1 | 13 | 0 | 26 | 71*
Cc1c(C(=O)NC2CCN(Cc3ccccc3)C2)oc2c(Cl)cccc12 (stereo not drawn) | 14 | -22 | 16 | 3 | -1 | 33 | · | ·
O=C(CCc1ccccc1)Nc1cc(C(=O)O)cc(C(=O)O)c1 | 11 | -17 | 5 | 2 | -6 | -5 | · | ·
Cc1cccc(C)c1N=Nc1c(C)cc(O)cc1C | 47* | 112* | 63* | -1 | 23 | 24 | 65* | -1
O=C(CNC(=O)c1sc2ccccc2c1Cl)NC1CC1 | 9 | 11 | 6 | 0 | 2 | 7 | · | ·
O=C(NC1CCC1)C1CCC(=O)N(Cc2ccc(Cl)cc2)C1 (stereo not drawn) | · | · | · | 2 | · | · | · | ·
O=C(Nc1ccc2nc(-c3ccccc3)[nH]c2c1)c1cccs1 | 47* | -26 | 59* | 3 | -6 | -22 | 20 | 69*
COC(=O)Cc1ccc(NC(=S)NCCSc2ccc(Cl)cc2)cc1 | 44* | -12 | 50* | 3 | -14 | 35 | 42* | 43*
Cc1cc(C)n(CC(O)Cn2c3ccccc3c3ccccc32)c(=O)n1 (stereo not drawn) | 19 | -39 | 3 | 2 | 8 | 0 | · | ·
COc1ccc(N=Nc2cc(C)ccc2O)cc1 | 16 | -21 | 9 | 2 | 16 | 25 | · | ·
COc1cc2[nH]c(=O)n(CCC(=O)NCCCN3CCN(c4ccccc4F)CC3)c(=O)c2cc1OC | -11 | -1 | 13 | -1 | 7 | -3 | · | ·
SMILES | TIM10 inh | PfHsp90 set2 | tim23-1 inh | V-ATPase pH | SKKanGAS inh | tim10-1 inh | TIM10 conf | tim23-1 confirm
Nc1ccc(-c2nc(-c3ccccc3)nc3ccccc23)cc1 | 56* | -2 | 67* | -5 | 0 | 37 | 54* | 57*
N=c1oc2cc(O)ccc2cc1C(=O)Nc1ccc(Br)cc1 | 41* | -14 | 55* | -2 | 19 | 33 | 25 | 56*
Cc1nc2ccccc2n1CCc1nc2c3ccccc3nc(=S)n2[nH]1 | 17 | · | 20 | -1 | -4 | 15 | · | ·
CCc1cc(-c2nnn(CCC3COCCO3)c2CC)ccc1-c1cn(Cc2ccccc2)nn1 (stereo not drawn) | · | · | · | 3 | · | · | · | ·
CN1C2=C(C(=O)CC(C)(C)C2)C(c2cccs2)C2=C1CC(C)(C)CC2=O | 3 | 12 | 10 | -2 | -4 | 6 | · | ·
COc1ccc(C(=O)NNC(=O)CSc2nnc(-c3cccnc3)n2C)cc1 | 11 | -7 | -10 | -1 | -2 | 5 | · | ·
CCN(CC)c1ccc(/C=N/NC(=O)c2c(Cl)cnn2C)c(O)c1 | 58* | 20 | 67* | -1 | 11 | 36 | 13 | 62*
O=S(=O)(c1ccccc1)N1CCC(=NO)CC1 | -17 | -1 | 13 | 1 | -13 | 9 | · | ·
COc1ccc(OC)c(NC(=O)NCCc2c[nH]c3ccccc23)c1 | -2 | -6 | 18 | 5 | 2 | 5 | · | ·
COc1ccc(N=N/C(=C\O)C(=O)c2cccs2)cc1 | 55* | -12 | 76* | 1 | 2 | 37 | 58* | 65*
O=C(N/N=C/C(Br)=C/c1ccccc1)c1cccs1 | 41* | 26 | 61* | 2 | -3 | 20 | 28 | 76*
CC(C)(C)c1ccc(OCC(=O)Nc2ccncc2)cc1 | 12 | -13 | 23 | 3 | -20 | 14 | · | ·
O=c1[nH]n(Cc2ccccc2)c2ccccc12 | -7 | -2 | 12 | 5 | -4 | 3 | · | ·
CCOC(=O)c1sc(=NC(=O)c2ccccc2)n(C)c1C | 71* | 7 | 54* | 4 | -3 | 24 | 62* | 74*
CC(C)(C)c1ccc(C(=O)N/N=C/c2cccc(Cl)c2)cc1 | 63* | 3 | 66* | -1 | 1 | 37 | 52* | 77*
Cc1ccc(O)c(N=Nc2nccs2)c1 | 50* | 112* | 72* | -3 | · | 26 | 68* | 71*
Cc1ccc(CNS(=O)(=O)c2ccc3c(c2)OCCO3)cc1 | 41* | 25 | 56* | 0 | -5 | 38 | 42* | 46*

Screening results (PubChem)
